# Screening data as filed in PubChem.
# An excerpt weighted towards active compounds, which were near 17% of everything screened.
# DT40 TDP1 no CPT = qHTS for Inhibitors of human tyrosyl-DNA phosphodiesterase 1 (TDP1): qHTS in cells in absence of CPT; DT40 Tdp1-/- hTDP1 cells, no CPT, ATP luminescence, 48 h; Potency, µM (titrated, usually from 46.2 µM), usual class: inhibitors; actives 15% (n = 420,000); AID 686978, 2013; further: nearly all actives have a fitted effect of over 55% in size
#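 A cellular qHTS used chicken DT40 cells lacking endogenous Tdp1 but carrying stably transfected human TDP1. Compounds were applied without camptothecin, and cell growth kinetics were judged by ATP-dependent luminescence after ≥48 hr.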
# DT40 TDP1 CPT = growth inhibition of DT40 Tdp1-/-;hTDP1 cells with camptothecin (screen for TDP1 inhibitors) | chicken DT40 Tdp1-/-;hTDP1 cells + 20 nM CPT, ATP luminescence, 48 h | Potency, µM (doses to about 46.2 µM), actives largely listed as inhibitors | actives 12% (n = 420,000); further: nearly all actives have a fitted effect of over 55% in size
#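 Chicken DT40 Tdp1-/- cells complemented with human TDP1, 400 cells/well, exposed to compounds plus 20 nM camptothecin for at least 48 h at 37 C; viability read as ATP content by CellTiter-Glo luminescence.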
# HT1080 IDH1KD tx = kills HT-1080 cells with IDH1 knockdown; HT-1080 IDH1 knockdown viability, ATP luminescence, 48 h; AID 686971; actives 2% (n = 360,000); Potency, µM (doses to about 46.1 µM), usual class: cytotoxic
#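 CellTiter-Glo luminescence after 48 h compound exposure at 37 degrees C of IDH1-knockdown HT-1080 cells in 5% FBS RPMI. %Activity scaled between DMSO wells and cell-free media wells, with curves fitted and assigned curve classes.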
# TGFb inhibitor = TGF-b pathway inhibition; Potency, µM (doses to about 46.1 µM), usual class: inhibitors; AID 588855; actives 1.2% (n = 410,000); HepG2 CAGA-GFP TGF-b/SMAD3 reporter, GFP fluorescence, 18 h; TGF-beta stimulated, 500 pg/mL final; further: nearly all actives have a fitted effect of over 65% in size
#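 Inhibition was scored as loss of TGF-beta-induced (500 pg/mL final, 18 hours, 37 degrees C) GFP in HEPG2 cells carrying a CAGA-GFP reporter, in DMEM with 1% FBS. Well GFP was summed per cell; Activity was normalised to unstimulated and stimulated DMSO wells, then concentration-response fitting.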
# HepG2 tox = kills HepG2 cells in TGF-b inhibitor counter-screen; HepG2 CAGA-GFP viability, ATP luminescence, 18 h; Potency, µM (doses to about 46.1 µM), actives largely listed as cytotoxic; actives 0.76% (n = 410,000); AID 588856
#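 CellTiter-Glo luminescence gave cytotoxicity after 18 hours at 37 degrees C. The cells were HepG2 CAGA-GFP in 1% FBS DMEM, stimulated with 500 pg/mL TGF-beta after compound addition. %Activity was normalised to no-cell wells (complete cell-killing) and DMSO (no toxicity), and curves were fitted and classified.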
# HT1080NT lethal = kills 2HG-producing HT-1080-NT fibrosarcoma cells; HT-1080-NT fibrosarcoma viability, CellTiter-Glo ATP luminescence, 48 h; Potency, µM (titrated, usually from 46.1 µM), actives largely listed as cytotoxic; actives 1.6% (n = 360,000);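 further: NT is the 2HG producing partner of a matched IDH1 knockdown line; nearly all actives have a fitted effect of over 55% in size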
#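 750 cells/well, RPMI + 5% FBS; 2 h settle, compound pin-transfer, 48 h at 37 degrees C. CellTiter-Glo 10 min RT, luminescence. Normalized to DMSO and media-only wells.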
# Numbers stand for hits; – = inactive; ? = inconclusive; · = no result shown; [ ] = another dose, or the depositor's remark. The call rests on the fitted dose curve; in most records, active means well fitted curve in the direction sought with a large enough effect; inconclusive means small, poorly fitted or top-dose-only effect, or another doubt; inactive means no such curve, though single readings can be large; an effect the other way counts as inactive or inconclusive.
SMILES,DT40 TDP1 no CPT,DT40 TDP1 CPT,HT1080 IDH1KD tx,TGFb inhibitor,HepG2 tox,HT1080NT lethal
COc1cccc(-n2cc(C(=O)Nc3ccccc3C(N)=O)c3ccccc3c2=O)c1,10µM,?,·,–,–,·
Cc1ccc(C(C(=O)NC2CCCC2)N(C(=O)Cc2cccs2)c2cccc(C)c2C)o1 (configuration not stated),16.4µM,20.6µM,–,–,–,–
COCCCNCCCCOc1ccc(OCc2ccccc2)cc1,23µM,?,?,?,–,?
O=C(CSc1ncc(-c2ccccc2)[nH]1)Nc1ccccc1,?,?,–,–,–,–
NC(CCc1ccccc1)c1csc(NC(=O)NCC2CCCCC2)n1 (configuration not stated),15µM,15µM,?,?,–,16µM
O=C1c2ccccc2-c2c1c1ccccc1c(=O)n2CCO,7.31µM,6.51µM,?,–,–,–
COc1cc(C#N)ccc1OCC(=O)Nc1ccc(C)c(S(=O)(=O)N2CCOCC2)c1,?,?,–,–,–,–
CCCCn1c(SCC(=O)Nc2cc(NC(=O)c3ccco3)ccc2C)nc2ccccc2c1=O,23µM,?,11µM,–,–,?
CCC(=O)N1CCN(c2ccccc2NC(=O)COc2ccccc2Cl)CC1,?,23µM,–,–,–,–
COc1ccc(N2CCN(C(CNC(=O)C(=O)NCCCN(C)C)c3cccnc3)CC2)cc1 (configuration not stated),–,–,·,–,–,·
COc1cccc(CNC(=O)Cn2nc(N3CCN(c4ccccc4OC)CC3)ccc2=O)c1,21µM,18µM,·,–,–,·
Cc1cc(Cl)c2oc(C(=O)N(C)Cc3nccn3C)c(C)c2c1,7.3µM,16µM,–,–,–,–
O=C(COC(=O)C12CC3CC(CC(Br)(C3)C1)C2)N1CCOCC1,–,–,–,?,–,–
CC(=O)Nc1cc(-c2ccc(C(=O)N3CCOCC3)cc2)cn2c(-c3ccc(F)c(Cl)c3)cnc12,16µM,23µM,?,–,–,?
O=C(NC(Cc1cccc(F)c1)C(=O)O)C1CCCCC1 (configuration not stated),–,–,–,–,–,–
O=C(CSc1nc2ccccc2o1)Nc1nc2c(s1)CCCC2,15µM,?,?,?,–,?
COC(=O)c1cc2nc(-c3ccc(C)cc3)cc(C(F)(F)F)n2n1,–,–,–,–,–,–
N#Cc1ccccc1NC(=O)c1cnc(N2CCOCC2)c2ccccc12,?,?,·,–,–,·
CCC(C)NC(=O)c1ccc2c(c1)N(Cc1ccccc1F)C(=O)c1ccccc1S2=O (configuration not stated),–,–,·,–,–,·
COC(=O)c1ccccc1C(=O)N1CCOc2ccc(CN3CCN(c4ccccn4)CC3)cc2C1,–,–[9.04 µM],·,·,·,·
CC(=O)N1N=C(c2cccc(Cl)c2)OC1c1cccc([N+](=O)[O-])c1 (configuration not stated),21µM,?,?,–,–,–
NC(=O)C1CCN(C(=O)c2ccc(Cl)c(NC(=O)c3cccs3)c2)CC1,–,–,–,–,–,–
COc1ccc(Br)c(C(=O)Nc2cc3c(cc2N2CCOCC2)n(C)c(=O)n3C)c1,?,23µM,·,–,–,·
CCN(CC)c1ccc(C=Nc2cccc(S(=O)(=O)N3CCOCC3)c2)c(O)c1,–,–,–,–,–,–
COc1ccc(OCc2cc(C(=O)N3CCC(OC)CC3)no2)c2ccccc12,15µM,23µM,–,–,–,–
CCOC(=O)C(N)CSC1CC(=O)N(CCc2ccccc2)C1=O (configuration not stated),–,–,–,?,–,–
